Where “and” joins values, the source holds several entries; their conditions need not be identical. Equal entries are not always repeated. About 83,000 compounds went through this panel and 20% of them were active in at least one assay; those are over-represented in the sample as a whole.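 Plates (96-well) were seeded with cells, treated with compound at one concentration, and incubated for 48 hours before percent growth was determined.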 Calls of active or inactive are those of the source.
system: SN12C renal; test: NCI-60 one-dose screen, 48 h (100 = growth as untreated, 0 = no growth, -100 = all killed); conditions: 10 µM
Method: Growth inhibition of the SN12C human tumor cell line is measured as a screen for anti-cancer activity. Cells are grown in 96 well plates and exposed to the test compound for 48 hours. Compounds are tested at a single concentration, which is 10^-5 M for most compounds. The reported endpoint is percent growth (GI% or GIPRCNT), where numbers from 0 - 100% represent growth inhibition, and numbers from -100% - 0 represent cell death. For example, a value of 40 represents 60% growth inhibition. A value of 0 means no net growth occurred over the course of the experiment. A value of -40 indicates 40% of cells at the beginning of the experiment died by the end of the experiment. A value of -100 means all cells are dead at the end of the experiment.
NCI-60 Human Tumor Cell Lines Screen was performed using the standard one-dose NCI protocol, which is described in more detail at https://dtp.cancer.gov/discovery_development/nci-60/default.htm.
Compounds with GIPRCNT values below 10 were considered active. Activity score was based on GIPRCNT using the following formula: […]
Score is 0 for GIPRCNT values of 100 or above, 50 for GIPRCNT values of 0, and 100 for GIPRCNT values of -100.

| SMILES | growth |
| --- | --- |
| CC(=O)/C=C/c1ccc(OCc2ccc(Cl)cc2)cc1 | 102% (inactive) |
| COc1ccc(C(=O)/C=C/c2ccc(OCc3ccc(Cl)cc3)cc2)cc1OC | 107% (inactive) |
| CC(=O)/C=C/c1ccc(N(CCO)Cc2ccc(C(C)(C)C)cc2)cc1 | 73% (inactive) |

same assay, conditions: 10 µM unless noted

| SMILES | growth |
| --- | --- |
| O/N=C(/c1ccccc1)c1ccc2c3c(cccc13)CC2 | 93.1% (inactive) and 85.7% (inactive) |
| NS(=O)(=O)OCC1OC(n2cnc3cncnc32)C(O)C1O (stereo not given) | -10.2% [0.1 µM] (active) and -29.3% [0.1 µM] (active) |
| CCCCC#Cc1c(/C=C(\CCCC)SCC)n(C)c(=O)[nH]c1=O | 101% (inactive) |
| COc1cc(/C=N/NC(=O)CCN2c3ccccc3Sc3ccccc32)cc(OC)c1OC | 76.8% (inactive) |
| O=C(Nc1ccc(Cl)c(Cl)c1)Nc1ccc(Cl)c(Cl)c1 | -83.4% (active) and 14.8% (inactive) |
| COc1cc(-c2nc(SCCC(C)C)nc(Nc3ccc(F)cc3)c2C#N)cc(OC)c1OC | 64.6% (inactive) |
| O=C1/C(=C/c2ccc(F)c(F)c2)CN(C(=O)C(Cl)Cl)C/C1=C\c1ccc(F)c(F)c1 | -75.3% (active) |
| O=C(NNc1ccccc1)C1CCCN1 (stereo not given) | 85.4% (inactive) |
| O=C1CCCCN1CCCCC#Cc1cccc(C#Cc2cccnc2)c1 | 90.3% (inactive) |
| Cn1cc(-c2nonc2-c2cn(C)c3ccc(Br)cc23)c2ccccc21 | 37.1% (inactive) |
| O=c1c2c([nH]c3ccccc13)CCCC2 | 95.8% (inactive) and 56.5% (inactive) |
| C=CCOc1ccc(/C=C2\SC(=S)N(CCc3ccc(O)cc3)C2=O)cc1 | 84.4% (inactive) |
| COc1ccc2c(c1)c(-c1nc(-c3c[nH]c4c(Cl)nccc34)cs1)cn2C | 95.9% (inactive) |
| Nc1nc(Nc2ccc(F)cc2)nn1C(=O)c1cc(Cl)ccc1Cl | 68% (inactive) |
| COc1ccc(S(=O)(=O)Nc2cc(Sc3cccc4cccnc34)c(O)c3ccccc23)cc1 | 17.2% (inactive) |
| O=C(Nc1ccccc1C(=O)N/N=C(\c1ccccc1)c1ccccn1)c1ccccc1 | 25.4% (inactive) |
| CCOC(=O)C(=CCC(C)C)C(=O)OCC | 90.5% (inactive) |

| SMILES | growth |
| --- | --- |
| COCCn1cc(-c2nc(-c3cn(CCOC)c4ncccc34)cs2)c2ccccc21 | 107% (inactive) |
| COC(=O)/C=C1/SC(=Nc2ccc([N+](=O)[O-])cc2)N(CCc2c[nH]c3ccccc23)C1=O | 58.8% (inactive) |
| O=C(CCN1CCOCC1)Nc1cccc(-n2cc(-c3ccncc3)c(-c3ccc(Cl)c(O)c3)n2)c1 | 42.8% (inactive) |
| COc1ccc(Oc2nc(Nc3ccc(N4CCOCC4)cc3)ncc2NC(=O)c2cc(OC)cc(OC)c2)cc1 | 89% (inactive) |
| Cc1ccc(S(=O)(=O)OC[C@@]2(C)CC[C@]3(C)CC[C@]4(C)C(=C3C2)C=C[C@@H]2[C@@]3(C)CCCNC(C)(C)[C@@H]3CC[C@]24C)cc1 | 7.76% (active) |
| CSc1nnc(-c2cc3c([nH]c4ccccc43)c(-c3cccc(O)c3)n2)n1-c1ccc(C)cc1 | 62.7% (inactive) |
| C=C[C@]1(C)C=C2CC[C@@H]3C(C)(C)C(=O)CC[C@@]3(C)[C@@H]2CC1 | 99% (inactive) |
| Cc1ccc(S(=O)(=O)Nc2cc(Sc3ccccc3)c(O)c3ccccc23)cc1 | 64.2% (inactive) |
| Cn1cc(-c2csc(-c3cn(CCOC(N)=O)c4ccccc34)n2)c2cccnc21 | 88.3% (inactive) |
| COc1ccc(Cn2cc(C(=O)Nc3cccnc3Nc3ccccc3)nn2)cc1 | 86.5% (inactive) |
| CC(C)=CCc1cc(O)c(O)c2oc3cc(O)cc(O)c3c(=O)c12 | 58.4% (inactive) |
| CN1CCN(c2ccc(/C=C/C(=O)c3ccc(O)cc3)cc2)CC1 | 94.1% (inactive) |
| O=Nc1c(O)ccc2ccccc12 | 4.86% (active) and 93.6% (inactive) |
| C=C(c1ccc(C(=O)O)cc1)c1cc2c(cc1C)C(C)(C)CCC2(C)C | 87.5% (inactive) and 77.5% (inactive) |
| O=C(CCl)N(O)c1ccc(/C=C/c2ccccc2)cc1 | 63.3% (inactive) and 48.8% (inactive) |
| Cc1ccc(C(=O)N(CCCN)[C@@H](c2nc3cc(Cl)ccc3c(=O)n2Cc2ccccc2)C(C)C)cc1 | -15.6% (active) |
| COCCn1cc(-c2csc(-c3cn(C)c4ccc(F)cc34)n2)c2cccnc21 | 74.5% (inactive) |

same assay, conditions: 100 µM

| SMILES | growth |
| --- | --- |
| CC(=O)/C=C/c1ccc(OCc2ccc(Cl)cc2)cc1 | 48.6% (inactive) |
| COc1ccc(C(=O)/C=C/c2ccc(OCc3ccc(Cl)cc3)cc2)cc1OC | 28.5% (inactive) |
| CC(=O)/C=C/c1ccc(N(CCO)Cc2ccc(C(C)(C)C)cc2)cc1 | -86.4% (active) |
